# Data: PubChem BioAssay AID1508600 (Functional Genomics Laboratory (NCATS/FGL), 2020)
# The campaign covered roughly 53,000 sequences. About 3,700 (7%) were called active. This is one part of a sample in which actives are shown more often than they occur. Unmarked numbers belong to inactive results.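 Rule for the calls: active = gene knockdowns whose robust z-score for IL-1 alpha signal is at least 2 or at most -2, so actives lie on both sides; inactive = the rest.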
# Experiment: Components of the Cytosolic LPS Sensing Pathway: Gene Identification via Genome-wide siRNA Screen;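 note: robust z of the log signal after scaling to non-targeting control siRNA wells of the plate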
# Details: RAW264.7 macrophages, IL-1a HTRF, actives lie on both sides, screened at 100 nM (by protocol), cells primed 5 h with Pam3CSK4 first
# Outline: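 Knockdown: 100 nM siRNA, 48h, RAW264.7. Stimulation: Pam3CSK4 5 h, then LipidA via TransIT-TKO 24 h. Output: supernatant IL-1a HTRF, negative-control-normalized, log robust z-score; viability by CellTiter-Glo.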
row,Sequence,z-score
1,GGUUACUAGAUGUAUUUUGTT against Ppp3cb,-0.785
2,GGGUAUAGAGUCAAUCUGATT against Gfm2,-0.381
3,GCAUAUGCGAACAGUAAAATT against Rab28,-0.182
4,GGUUGCUCACUCAUUUAACTT against Pa2g4,2.18 (active)
5,GGGUUGUCCUGAACUUUAATT against Npr1,0.236
6,GGAGCUCAAGAACAGGAUGTT against Clec3b,-0.0394
7,GGCUUGAAGUUCAUUUAUUTT against Nkiras2,-1.03
8,GGACCAGUUUGAGUAUGAGTT against Tmem11,-1.58
9,GGAGCAAUUCUACCGCUACTT against Fbxw5,-2.14 (active)
10,GCGAAUCCACUUAAUUCGATT against Abhd4,1.35
11,CCUCAAUCAAAAUGUAAGUTT against Atp6v0a2,0.456
12,GGUGUUUCAUAAGAAGGAATT against 1700010H22Rik,-1.01
13,GGAACACAACUUCCUGUUCTT against Map11,1.05
14,GCAACGAGUGUGUUUUCUGTT against Spink10,2.25 (active)
15,CCAUAGCUCUGGAAUGGUGTT against Kcnt1,-2.59 (active)
16,CCCAAGAUGGUAGCAGACATT against Tbxas1,-0.00814
17,GGGCUCCUUCCUUGAAAAGTT against Dclre1c,0.365
18,GGAUGUCUUUGUUCACCAGTT against Ybx2,-0.267
19,CCCUUACAACUCAAGUAUCTT against Lrig3,2.1 (active)
20,GAAAAAAUGCCAGCUGUGGTT against Sec61b,0.379
21,GGCCAUGAUUUACGACGACTT against C1qtnf4,-1.22
22,CCCUCCACAGAUGAACACCTT against Lgals4,-2.02 (active)
23,CCGCCUCGUACAUGAUAUUTT against Mrgpra2b,0.653

row,Sequence,z-score
1,GGCUAAGAAUGAGACUGGUTT against Abcg4,-0.0869
2,GGACGAUUCUUUUAUUUGATT against Fam78b,-1.22
3,CGCUGUUUGUUCAAGAGGATT against Thbs1,1.05
4,GCCAUGACCAUCUUUCUCUTT against Olfr1413,-3.03 (active)
5,GGGAAAAGCACGUUCUUGCTT against Arl10,0.34
6,GCCAUGCAAAUCGAUGGGUTT against Rora,-2.69 (active)
7,GCCACUUACACUUACUUGATT against Olfr1331,-0.15
8,GCUCCUCUCCAAGGUCAUUTT against Olfr96,0.652
9,GCAGAAAAGGUCUACGUGCTT against Azgp1,1.8
10,GCCGAGGCUGUUGUGUUGATT against Gpaa1,-1.04
11,GGAAGUUGACAAAAUAGUGTT against Dlgap5,0.389
12,GGAGACUACUUUGUGUUUUTT against Ermp1,0.933
13,CUUUGUCAGCCAUGUAUCCTT against Tas2r104,0.468
14,GGAAAAACGUGGUGAACUATT against Zeb2,0.7
15,CGAAAAAGGGCUUUUAACUTT against Ndufs1,0.757
16,GGUCGAUUGAUAUACAAAATT against Gdf6,0.834
17,GCUGACCGGCAUUUACCAUTT against Mcm2,2.78 (active)
18,GCUUUCCUAGACAAUCUAUTT against Arhgap19,0.0654
19,CCCAGAAGACCCGAACUUUTT against E130006D01Rik,0.378
20,GGUUUCGUACCAUGAAACATT against Stx2,-0.147
21,GCUUGCUAGAUUGGUGUUGTT against Arhgap17,3.32 (active)
22,CGAAUGUGGCUAUGACCUGTT against Kif6,0.555
23,GCUCGAGUACCUGUACCUATT against Elfn1,3.11 (active)

row,Sequence,z-score
1,GUCAAAGCACCAUUUGAGUTT against Vmn1r8,-0.842
2,CGAUUUGCCUUAUUUUUCATT against Litaf,1.23
3,GCUCAUUAACGAGAAAGUGTT against Atxn7l2,-0.991
4,GGUGUUUACUCCGUACCCATT against Tbrg4,-2
5,GGAAUGUCAAUCUUGAGAGTT against Asprv1,-0.812
6,CGCUCGUUACCUAAAGCAGTT against Nwd1,-2.78 (active)
7,GGAUUUUGCCUAAAAUACATT against Sephs1,0.179
8,GGAACCAAAAGCCUGGCGATT against Pkd1l3,-1.68
9,GGAGAGAUGCCUUUUAAGUTT against Zfp954,-0.252
10,GCUUAUAGAAAACCAGUAATT against Foxd1,0.317
11,CCAGAUUGUGUUCACGAUGTT against Rasgrf2,0.888
12,GGCUGCUAUCAUGGAAUUATT against Ppp2cb,0.924
13,UGCGAGCUCACUGAUGUACTT against Adam34l,-1.69
14,GCCACUCACCUAGCAAAGATT against Fbrsl1,-1.36
15,GGAAAUACGGCAGAACCCUTT against Kcnk9,-2.54 (active)
16,CCGAAAAUGGUAAAUAACUTT against Rnf17,0.111
17,GGAAAGAUCAUGGACAAGUTT against Dtna,2.06 (active)
18,GGUUGACCUGUGCUUUUCGTT against Arr3,-0.625
19,GGAGAAUAAAACUUCCAGATT against Urod,-0.436
20,CCAUGUGACAAAGCCUACCTT against Fam131b,0.845
21,GGACAAGAAGCCACUGACATT against Arrb1,2.2 (active)
22,GGGUUUUUUUUUCCUUGAATT against Smndc1,-0.313
23,GGCCAUCAGUGUGGAAUGUTT against BC004004,-0.19
